In PubChem BioAssay (Tox21):
Results filed as inconclusive are left out. A call without a number means that no potency is given here. Unmarked numbers belong to inactive results. Active and inactive are the calls of the source. Calls follow the shape of the dose curve; as a rule, active = well fitted cell-killing curve with a large enough effect in the repeat runs; inconclusive = weak or mixed curves, or effect the other way; inactive = flat fitted curve, though single readings scatter.

assay: qHTS RealTime-Glo MT Cell Viability Assay in HEK293 cells - 32 hour (AID 1224868); details: RealTime-Glo luminescence; series mostly up to 76.8 µM; also: top concentration of the series differs between compounds; nearly all actives have a fitted effect of over 50% in size
Description: National Center for Advancing Translational Sciences [NCATS]
NIH Chemical Genomics Center [NCGC]
U.S. Environmental Protection Agency [EPA]
National Institutes of Environmental Health Sciences [NIEHS]
National Toxicology Program [NTP]
U.S. Food and Drug Administration [FDA]
Measure of cell viability is critical in the cell-base assay. Analysis of cell viability is necessary for the characterization of cell responses to cytotoxic drugs and environmental stress. A RealTime-Glo MT Cell Viability Assay to monitor cell viability in real time of continues cell culture during 40 hours of compound treatment was used to screen Tox21 10K library compounds in Hek293 cells. The RealTime-Glo MT Cell Viability Assay is a nonlytic, homogeneous, bioluminescent method to measure cell viability in real time using a simple, plate-based method. The assay involves adding NanoLuc luciferase and a cell-permeant prosubstrate to cells in culture. Viable cells reduce the proprietary prosubstrate to generate a substrate for NanoLuc luciferase. This substrate diffuses from cells into the surrounding culture medium, where it is rapidly used by the NanoLuc Enzyme to produce a luminescent signal. The signal correlates with the number of viable cells, making the assay well suited for cytotoxicity studies.
Tox21 Assay Protocol Summary:
The mixture of Hek293 cell suspension and reagents were dispensed at 600cells/6 ul/well in 1536-well tissue culture treated black solid bottom plates using a Multidrop dispenser. After the assay plates were incubated at a 37 C/5% CO2 incubator for 5 hours, 23 nL of compounds dissolved in DMSO, positive and negative controls was transferred to the assay plate by a pintool work station. The plates were incubated at 37 C for 40 hours. The luminescence intensity were measured at 0h, 8h, 16h, 24h, 32h and 40h time points using ViewLux plate reader during compound treatment.

SMILES | Potency | activity change, negative = cytotoxic
CC(=O)CC(C)C | inactive | –
CCCCOCCOCCOCc1cc2c(cc1CCC)OCO2 | inactive | –
CCOC(=O)c1cccc(N)c1 | inactive | –
CCn1ccnc1CC1COc2ccccc2O1 (stereo not given) | inactive | –
N=c1nc(N2CCCCC2)cc(N)n1O | inactive | –
CCN(Cc1ccncc1)C(=O)C(CO)c1ccccc1 (stereo not given) | inactive | –
C[C@H](NC(CCc1ccccc1)C(=O)O)C(=O)N1CCC[C@H]1C(=O)O (stereo not given in full) | inactive | –
Nc1cc(=O)[nH]c(N)n1 | inactive | –
C=C(C)C(=O)OCCCCCCCC(C)C | inactive | –
CCN(CC)CCOCCOC(=O)C1(c2ccccc2)CCCC1 | inactive | –
CCOC(=O)C(=O)OCC | inactive | –
Nc1ccccc1S(=O)(=O)O | inactive | –
CCC=O | inactive | –
CCC(=O)OC(C)c1ccccc1 (stereo not given) | inactive | –
C[N+](C)(C)CCCCCC[N+](C)(C)C | inactive | –
CC(C)(CC(=O)O)C(=O)O | inactive | –
NCCCNCCSP(=O)(O)O | – | 3.62% [at 6.97 µM]
CCCCCCCCCCCCN(CCCCCCCCCCCC)CCCCCCCCCCCC | inactive | –
COC(=O)C1=C(C)NC(C)=C(C(=O)OC)C1c1ccccc1[N+](=O)[O-] | inactive | –
CCCCC(CC)COC(=O)c1ccccc1O (stereo not given) | inactive | –

SMILES | Potency | activity change, negative = cytotoxic
Nc1c[n+](N2CCOCC2)no1 | inactive | –
Cn1c(N)c(N=O)c(=O)n(C)c1=O | inactive | –
OCCOc1ccc(OCCO)cc1 | inactive | –
COC(=O)CCSCCC(=O)OC | inactive | –
COc1c(N2C[C@@H]3CCCN[C@@H]3C2)c(F)cc2c(=O)c(C(=O)O)cn(C3CC3)c12 | inactive | –
FC1(F)C(F)(F)C(F)(F)C2(F)C(F)(F)C(F)(F)C(F)(F)C(F)(F)C2(F)C1(F)F (stereo not given) | inactive | –
O=C(O)CNC(=O)c1ccc([N+](=O)[O-])cc1 | inactive | –
CC(C)=CCCC(C)CC(=O)O (stereo not given) | inactive | –
CCCN(CCC)CCc1cccc2c1CC(=O)N2 | inactive | –
CN1CC(=O)NC1=N | inactive | –
CC(=O)OCC(=O)[C@@]1(O)CC[C@H]2[C@@H]3CCC4=CC(=O)CC[C@]4(C)[C@H]3C(=O)C[C@@]21C | inactive | –
CC(C)NC(=O)NC(C)C | inactive | –
CCOC(=O)c1ccc(C)cc1 | inactive | –
CCCCCCCCS(=O)(=O)Cl | inactive | –
CC(C[N+](C)(C)C)OC(N)=O (stereo not given) | inactive | –
O=Cc1cccc([N+](=O)[O-])c1 | inactive | –
C[N+](C)(C)CC(O)CC(=O)[O-] (stereo not given) | inactive | –
CN1CCN(c2cc3c(cc2F)c(=O)c(C(=O)O)cn3-c2ccc(F)cc2)CC1 | inactive | –
CC(=O)N(CC(O)CO)c1c(I)c(C(=O)NCCO)c(I)c(C(=O)NCC(O)CO)c1I (stereo not given) | inactive | –
COc1ccc2c(c1)CCCC2=O | inactive | –
